Among all 360,000 compounds or so, about 2,600 (0.72%) were called active. The list comes from a sample in which actives are over-represented; it also holds similar structures and randomly drawn compounds. Values without a mark were called inactive.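 The calls were made as follows: active = inhibition of the luminescence signal of 40% or more relative to plate controls, in a single-dose primary screen at 18.75 µM; inactive = the rest.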

Experimental findings from PubChem BioAssay AID624352 (Sanford-Burnham Center for Chemical Genomics, 2012) are described below.

This experiment is described as follows: blockers of HIF-2a driven luciferase – luminescence, 786-0 RCC cells, primary screen (AID 624352). The note with it: 786-0 RCC cells HIF-2a reporter, overnight, at 18.8 µM, active compounds read high.
As a reminder, the inhibition is the relative decrease from the control value, in per cent. Regarding `Cc1cccc(C(=O)OC(C)C(=O)NC2CCCc3ccccc32)c1O` (stereo not given), the inhibition is 3.74%.
Next, `O=C(NCc1cccnc1)C12CC3CC(CC(C3)C1)C2`: 21.4%.
`CCOC(=O)C(=Cc1ccccc1OC)C(=O)OCC`: the inhibition is 56.9% (active).
With `COCCNC(=O)c1ccc2c(c1)ncn2-c1ccc(C)c(Cl)c1`, the inhibition was -31.7%.
Next, `Cc1ccc(NC(=O)CCN2C(=O)c3ccccc3C2=O)cc1C`: -6.43%.
In the case of `O=C(NC1=CC(=O)c2ccccc2C1=O)c1ccccc1`, the inhibition was 92.9% (active).
On to `CCC/C(O)=C1\C(=O)CC(C)(C)CC1=Nc1ccccc1OC`, for which the inhibition was 10%.
The result for `CC(C)(C)c1cc(C(=O)N/N=C/c2ccc([N+](=O)[O-])s2)n[nH]1` reads 80.5% (active); that for `CC1Cc2ccccc2N1C1=CC(=O)CC(C)(C)C1` (stereo not given), 9.32%.
Regarding `COc1cc(/C=N/NC(=O)Nc2ccccc2)ccc1OCCOc1ccccc1C`, the inhibition is -9.55%.
As for `CCSc1sc(CC)cc1C=O`, the inhibition was 18.8%.
Next, `CN(C)CC(C)(C)CNC(=O)c1cc(Br)cc(Br)c1O`: 8.3%; `O=C(/C=C/Sc1ncn[nH]1)c1ccc(Cl)cc1`: 88.1% (active); `CCc1ccccc1NC(=O)/C(=C/c1ccccc1)c1ccccc1`: 2.55%.
In the case of `C=CCN(C(=O)Cn1ncc2c1-c1cc(C)ccc1OC2)c1ccccc1`, the inhibition is 8.04%.
Next, `COCCNC(=O)Nc1ccc2nc(-c3ccco3)c(-c3ccco3)nc2c1`: 42.3% (active).
As for `CCOC(=O)c1[nH]c(C)c(C(=O)OCC(=O)N2c3ccccc3CC2C)c1C` (stereo not given), the inhibition is 2.58%.
In the case of `C=CCOc1ccc(C(=O)Nc2ccccc2C(=O)N2CCCC2)cc1`, the inhibition is -0.109%.
`COc1ccc(C(=O)/C=C/c2ccc(-c3ccccc3)cc2)cc1CSCC(=O)O`: the inhibition was 67.7% (active).
With `CC(NC(=O)CC1SC(N)=NC1=O)c1ccccc1` (stereo not given), the inhibition was 6.27%.
With `O=C(CN1CCN(C2CCS(=O)(=O)C2)CC1)N1N=C(c2ccc(Cl)cc2)CC1c1ccco1` (stereo not given), the inhibition is 47.5% (active).
The result for `CN(Cc1cccs1)C(=O)CN1C(=O)c2ccccc2S1(=O)=O` reads -66.1%; that for `NC[C@H](Cc1ccccc1)NCCc1cc(C(F)(F)F)cc(C(F)(F)F)c1`, 8.13%; that for `COc1ccc(C2C(C#N)=C(N)Oc3n[nH]c(C)c32)cc1CN1CCN(c2ccc(F)cc2)CC1` (stereo not given), 16.6%.
Next, `Cc1cc(C)c(NC(=O)c2oc3ccccc3c2COc2ccccc2)c(C)c1`: 1.23%; `OC(c1ccccc1)c1nccn1Cc1ccccc1` (stereo not given): 6.44%; `Cc1ccc(S(=O)(=O)N(C)C)cc1NC(=O)COC(=O)C1COc2ccccc2O1` (stereo not given): 3.99%.
The result for `COc1cccc2c(C)c(C(=O)O)[nH]c12` reads 47% (active); that for `Cc1c(C)c2cc3c4c(oc3c(C)c2oc1=O)CCCC4`, -31.5%; that for `CC(CC(=O)O)CC(=O)NNC(=O)c1cccc(Br)c1` (stereo not given), 15.7%.
As to `O=C(Nc1ccc2c(c1)OCO2)C1CC1(Cl)Cl` (stereo not given), the inhibition was -154%.
Next, `CCOc1cccc(NC(=O)Cn2nc(-c3ccc4c(c3)OCCO4)ccc2=O)c1`: 3.02%; `COc1cc(/C=C(\C#N)C(=O)Nc2ccc3ccccc3c2)c([N+](=O)[O-])cc1OC`: 17%.
The result for `NCCCCCC(=O)N/N=C/c1ccc2nccnc2c1` reads 7.39%.
Turning to `CC(C)(C)c1ccc(Oc2ccc(N)cc2)cc1`, the inhibition was 94.1% (active).
`Cc1cc(Cl)c(S(=O)(=O)N(C)C)cc1OCC(N)=O`: the inhibition was 7%.
The result for `CC(C)(C)CC(=O)Nc1nc(C(N)Cc2ccc(C(F)(F)F)cc2)cs1` (stereo not given) reads 11.1%.
Next, `Clc1ccc2nc(-c3ccccc3)nc(C(Cl)Cl)c2c1`: 57.1% (active); `CCc1ccc(-c2cc(C)no2)cc1S(=O)(=O)NCCc1ccc(S(N)(=O)=O)cc1`: 9.29%; `CC(=O)OCc1cc(=O)n(C)c(=O)n1C`: -10.8%.
The result for `CN1C(=O)c2ccc(NC(=O)C3CCCCC3)cc2C1=O` reads -8.6%.
With `CCN1CCC(O)(/C=C/c2ccc(C)cc2)C(C(=O)/C=C/c2ccc(C)cc2)C1` (stereo not given), the inhibition was 66.8% (active).
The result for `Cc1ccc(C2=NN(C(=O)COc3ncnc4ccccc34)C(c3ccco3)C2)cc1` (stereo not given) reads 6.33%; that for `C[C@@H]1CN([C@@H](C)CO)C(=O)c2cccc(NS(=O)(=O)c3ccc(F)cc3)c2O[C@H]1CN(C)C(=O)NC1CCCCC1`, -10.3%.
The result for `C[C@H](CO)N1C[C@H](C)[C@@H](CN(C)C(=O)c2cccc(F)c2)Oc2cc(-c3cncnc3)ccc2S1(=O)=O` reads 9.48%.
With `CCC(C)(C)c1ccc(Oc2ccc(NC(=O)COC(=O)C3=COCCO3)cc2)cc1`, the inhibition was 82.3% (active).
Regarding `O=C(O)CC(SCC(=O)Nc1ccc(Br)cc1)C(=O)O` (stereo not given), the inhibition was 2.54%.
As to `COc1ccccc1CN1CC(C(=O)NCCc2cn[nH]c2)CCC1=O` (stereo not given), the inhibition was 11.7%.
With `Fc1ccc(CNc2nc3ccccc3n3nnnc23)cc1`, the inhibition is -134%.
Take `CCCc1nc2c([nH]1)C(c1cccnc1)C(C#N)=C(N)O2` (stereo not given): the inhibition was 20.2%.
The result for `O=C1CCC(CCC(=O)N2CCCC(C(=O)c3ccc(Cl)cc3)C2)=NN1` (stereo not given) reads -12.6%.
As to `CC1CCc2c(c3ccccc3[nH]c2=O)O1` (stereo not given), the inhibition was 6.77%.
On to `FC(F)(F)c1nnc2c3ccccc3c(Cl)nn12`, for which the inhibition was 16.8%.
As for `CCCCNC(=O)OCCSCCS(=O)(=O)c1ccc(Cl)cc1`, the inhibition was 10.7%.
Next, `O=C(NCCC1=CCCCC1)c1ccc(Cl)c([N+](=O)[O-])c1`: -91%.
The result for `O=C1Nc2cc(C(=O)N3CCC(N4CCCCC4)CC3)ccc2S/C1=C\c1ccccc1` reads -25.5%; that for `Cc1coc2cc3oc(=O)c(CCC(=O)O)c(C)c3cc12`, 17%.
The result for `Cc1cc(CNC(=O)C2CCC(=O)N(CCc3ccc(Cl)cc3)C2)no1` (stereo not given) reads -9.67%; that for `CC(C)CCOc1ccc(C(=O)C[N+]2(C)CCOCC2)cc1`, 12.3%.
As to `CCOc1ccccc1NC(=O)C1CCCN(S(=O)(=O)c2ccccc2)C1` (stereo not given), the inhibition is 6.68%.
The result for `Cc1ccc(S(=O)(=O)NCC(=O)N(CC(=O)NCC2CCCO2)c2cccc(F)c2)cc1` (stereo not given) reads 8.25%; that for `CC1(C)CC2CC(C)(CN2c2ncnc3ccc(Br)cc23)C1` (stereo not given), 31.5%; that for `CCOC(=O)c1c(C)nn(-c2ncccc2NC(=O)CCC(=O)O)c1C`, 11.8%.
Turning to `Cc1ccc(CS(=O)(=O)CCC(=O)NC2CC2)cc1`, the inhibition was 11.4%.
Consider `Cc1cccc(C)c1NC(=O)CNC(=O)c1c(C)nn(-c2ccccc2)c1C`, for which the inhibition is 0.612%.
As for `CC(OC(=O)c1ccccc1NCCO)C(=O)Nc1ccnn1C(C)C` (stereo not given), the inhibition was 10%.
On to `CCc1ccc(CNC(=O)C2CC(=O)N(CCc3ccc(C)cc3)C2)cc1` (stereo not given), for which the inhibition is -8.53%.
On to `COC(=O)CSc1nc2c(c(C3CC=CCC3)c1C#N)CCC2` (stereo not given), for which the inhibition was 0.0766%.
Next, `O=C(CN1CCN(c2ccccn2)CC1)NCc1cccs1`: 4.32%; `N#Cc1cccc(NC(=O)COC(=O)c2ccccc2C(=O)c2ccc(Cl)c([N+](=O)[O-])c2)c1`: 94.8% (active).
The result for `CC1(C(=O)NS(=O)(=O)Cc2cccc(Cl)c2)CCN1C(=O)Cc1ccccc1` (stereo not given) reads 12.1%; that for `COc1ccccc1-c1nc(C(F)(F)F)c(OC)o1`, 4.93%.
Take `CCN(Cc1ccccc1)C(=O)CN1C(=S)NC(C)(C)CC1C` (stereo not given): the inhibition is 4.59%.
`N#CC1=C(N)OC2=C(C(=O)CCC2)C1C1CC=CCC1` (stereo not given): the inhibition is -5.19%.
As to `CC(C)[C@H](NC(=O)c1ccccc1F)C(=O)Nc1cccc(S(=O)(=O)N2CCOCC2)c1`, the inhibition was 6.68%.
Next, `CC1CC(=O)Nc2ccccc2N1C(=O)COc1ccc2cc(Br)ccc2c1` (stereo not given): 10.2%; `COc1cc(C=NC2CCCCC2)ccc1O`: 2.1%; `O=c1onc(-c2c(F)cccc2F)n1-c1ccccc1Cl`: 11.8%.
`Cc1ccc(CS(=O)(=O)c2ncc(Cl)c(C(=O)Nc3nnc(C)s3)n2)cc1`: the inhibition was 94.4% (active).
Next, `Cc1cc(Nc2cc(N3CCN(C)CC3)nc(Sc3ccc(NC(=O)C4CC4)cc3)n2)n[nH]1`: 52.1% (active); `COc1ccc(-c2nc3c(s2)CCc2onc(-c4ccc(OC)cc4)c2-3)cc1`: -8.84%.
Next, `COc1ccnc(Oc2ccccc2)n1`: -5.97%; `CC(=O)N(CN1C(=O)C2C3C=CC(C3)C2C1=O)c1cccc(Cl)c1` (stereo not given): 9.8%.
The result for `O=[N+]([O-])c1ccc(CN2CC(N3CC=CC3)CS2(=O)=O)cc1` (stereo not given) reads 3.7%.
In the case of `COCCNc1ncnc2c1ncn2[C@H]1CN(Cc2ccc(OC)cc2)C[C@@H](CO)O1`, the inhibition was -2.96%.
As to `Cc1cc(NC(=O)COc2ccccc2C#N)no1`, the inhibition was -198%.
Turning to `Cc1cccc(N2Cc3ccccc3C2=NC(=O)c2ccc(Cl)nc2)c1`, the inhibition was -92.3%.
Take `Cc1ccccc1C(=O)N1CCC(C(=O)Nc2ccc(S(=O)(=O)N(C)C(C)C)cc2)CC1`: the inhibition is 16.4%.
Regarding `OCCN1CCN(C(=S)c2ccc(-c3ccccc3)cc2)CC1`, the inhibition was 88.1% (active).
Consider `C=C(C)C(=O)O[C@H]1C/C(C)=C\C(=O)/C=C(\C)[C@H](O)[C@@H]2OC(=O)C(=C)[C@@H]21`, for which the inhibition is 92.8% (active).
